# Screen size: about 220,000 compounds; about 5,700 (2.6%) were called active. Inconclusive results (about 18%) are left out. Calls follow the shape of the dose curve; as a rule, active = well fitted inhibition curve with a large enough effect; inconclusive = small, poorly fitted or top-dose-only effect; inactive = no such curve, though single readings can be large or run the other way. The entries come from a sample that favours actives as a whole.
# Biological target: Lysine-specific demethylase 5B (Homo sapiens) (UniProt Q9UGL1)
# Assay: Primary screen for KDM5B Histone Demethylases FDH-coupled qHTS; also: nearly all actives have a fitted effect of over 70% in size; as to activity change, negative = inhibition: 0% is about no effect
# Conditions: FDH-coupled NADH fluorescence (FDH is formaldehyde dehydrogenase); series mostly up to 57.7 µM; activity change, negative = inhibition: at the top concentration
# How it was run: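 Here, H3K4me3 peptide (12.5 µM in substrate mix) is demethylated by KDM5BΔAP, 200 nM final, after 10 min compound exposure. Formaldehyde product is coupled through FDH (0.25 U/mL in mix) to NADH fluorescence; 30-min ΔRFU feeds dose-response curves.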
# Potency is read from the fitted curve at half-maximal effect.
# Sequence of Lysine-specific demethylase 5B (Homo sapiens) (Q9UGL1 whole entry, looked up): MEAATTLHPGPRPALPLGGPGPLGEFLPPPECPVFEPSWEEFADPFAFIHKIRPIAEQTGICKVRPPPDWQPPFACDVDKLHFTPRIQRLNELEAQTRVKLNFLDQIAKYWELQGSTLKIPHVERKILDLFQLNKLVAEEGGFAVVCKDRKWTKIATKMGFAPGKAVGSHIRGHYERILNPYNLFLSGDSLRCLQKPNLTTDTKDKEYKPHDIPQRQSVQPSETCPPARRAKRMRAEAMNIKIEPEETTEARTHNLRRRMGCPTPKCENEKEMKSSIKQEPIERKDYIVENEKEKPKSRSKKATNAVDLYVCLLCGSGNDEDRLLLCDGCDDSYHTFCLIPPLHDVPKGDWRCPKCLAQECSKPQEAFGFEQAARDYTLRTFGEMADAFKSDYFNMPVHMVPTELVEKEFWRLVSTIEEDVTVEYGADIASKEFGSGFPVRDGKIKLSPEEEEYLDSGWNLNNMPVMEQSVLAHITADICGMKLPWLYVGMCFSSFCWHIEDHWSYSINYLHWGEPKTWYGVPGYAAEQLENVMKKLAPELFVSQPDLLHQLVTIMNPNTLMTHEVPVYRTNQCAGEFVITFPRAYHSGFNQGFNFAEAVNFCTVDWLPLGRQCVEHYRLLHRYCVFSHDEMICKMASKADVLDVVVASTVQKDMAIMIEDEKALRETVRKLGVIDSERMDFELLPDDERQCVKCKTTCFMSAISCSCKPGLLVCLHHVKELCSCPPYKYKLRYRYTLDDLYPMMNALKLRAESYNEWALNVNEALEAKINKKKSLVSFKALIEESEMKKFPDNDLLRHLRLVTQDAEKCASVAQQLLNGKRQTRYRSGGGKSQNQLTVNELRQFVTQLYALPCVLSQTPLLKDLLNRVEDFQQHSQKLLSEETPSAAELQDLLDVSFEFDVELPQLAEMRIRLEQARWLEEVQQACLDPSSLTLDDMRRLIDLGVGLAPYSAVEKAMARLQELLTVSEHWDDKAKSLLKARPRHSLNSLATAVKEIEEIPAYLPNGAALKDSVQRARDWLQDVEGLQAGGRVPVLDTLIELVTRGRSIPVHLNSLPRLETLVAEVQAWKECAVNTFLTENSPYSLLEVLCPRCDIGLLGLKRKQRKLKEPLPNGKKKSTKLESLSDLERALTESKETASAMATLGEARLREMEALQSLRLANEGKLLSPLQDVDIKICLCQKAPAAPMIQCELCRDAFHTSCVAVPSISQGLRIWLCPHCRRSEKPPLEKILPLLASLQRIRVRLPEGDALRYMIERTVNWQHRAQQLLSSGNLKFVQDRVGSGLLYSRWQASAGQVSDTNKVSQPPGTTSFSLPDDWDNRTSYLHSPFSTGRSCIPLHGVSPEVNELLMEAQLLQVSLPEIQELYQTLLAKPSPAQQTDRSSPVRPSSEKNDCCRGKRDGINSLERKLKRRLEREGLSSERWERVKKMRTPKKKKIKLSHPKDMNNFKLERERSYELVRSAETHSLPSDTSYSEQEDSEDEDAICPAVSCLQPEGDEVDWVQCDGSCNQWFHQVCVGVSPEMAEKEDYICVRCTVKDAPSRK
SMILES,Potency,"activity change, negative = inhibition"
Cn1nc(C(=O)Nc2nc(-c3cc(F)ccc3F)cs2)c2ccccc2c1=O,,10.3% (inactive)
CNC(=O)[C@@H]1CN(C(=O)Cc2cccnc2)C[C@H]1COC,,-8.75% (inactive)
Cn1cc(CN2C[C@@H](CO)[C@H](C(=O)NC3CC3)C2)cn1,,-2.64% (inactive)
O=C(NC1CCN(c2cc(-c3ccc(Cl)cc3)[nH]n2)CC1)c1ccccc1F,,-1.6% (inactive)
CCCC1(CCC)NC(=O)N(Cc2ncc(-c3ccccc3)o2)C1=O,,-8.25% (inactive)
COc1ccc2[nH]c(C(=O)N3C[C@@H](Oc4ccccc4)C[C@H]3C(=O)N3CCCC3)cc2c1,,-929% (inactive)
Cc1cc(C)n(CC(=O)N2CC[C@@H]3CN(S(C)(=O)=O)[C@@H]3C2)n1,,-16.1% (inactive)
O=C(c1ccc2cc[nH]c2c1)N1CCN(Cc2cnc[nH]2)CC(O)C1 (centres undefined),25.1 µM (active),
CC(=O)N1CC(CO)C2(CCN(C(=O)c3ccccc3Cl)CC2)C1 (centres undefined),,-9.24% (inactive)
COc1ccc(CNC(=O)c2noc(-c3ccc(F)cc3)n2)cc1,,-17.9% (inactive)
Oc1c(C=Nc2ccc(F)c(Cl)c2)ccc2ccccc12,,11.3% (inactive)
CC(=O)N1CCN(Cc2cc(F)ccc2Cl)CC(O)C1 (centres undefined),,-20.1% (inactive)
Cc1nn(-c2ccccc2)c(C)c1[C@@H]1C=C[C@@H](NC(=O)c2ccc3c(c2)OCO3)C1,,-20% [at 86.2 µM] (inactive)
COc1ccc(-c2ccc3ncc(Nc4ccc(C(F)(F)F)cc4)n3n2)cn1,,-18.9% [at 86.2 µM] (inactive)
Cc1nc2ncccn2c1C(=O)N[C@@H]1CCOC[C@H]1Oc1ccccn1,31.6 µM (active),
CCn1c(SCC(=O)NC2=NCCS2)nnc1C(C)NC(=O)c1ccccc1F (centres undefined),,-16.3% (inactive)
Cc1ccc2c(COC(=O)COc3ccc(C)c(C)c3)cc(=O)oc2c1,,9.56% (inactive)
COc1ccc(CN2CCc3ncc(C(=O)NCCOc4ccccc4)n3CC2)cn1,,8.49% [at 86.2 µM] (inactive)
O=C(NCc1ccc(Cl)nc1)c1c[nH]c2cccnc12,,-18.6% [at 149 µM] (inactive)
O=C(O)C(c1c[nH]c2ccc(Cl)cc12)N1CCCN(c2ccc(C(F)(F)F)cn2)CC1 (centres undefined),,-6.83% (inactive)
COc1ccccc1-c1noc(COC(=O)c2ccc3c(c2)NC(=O)CS3)n1,,-20.1% (inactive)
O=C1c2cnc(-c3ccc(Cl)cc3)nc2OCCN1Cc1ccccc1,,-17.4% [at 86.2 µM] (inactive)

SMILES,Potency,"activity change, negative = inhibition"
Cc1ccc(S(=O)(=O)N2CC(C)N(S(C)(=O)=O)C2)cc1 (centres undefined),,29.2% (inactive)
COc1ccc(CNC(=O)C2CCCC2)cc1,,7.63% (inactive)
Brc1ccc(-c2noc(-c3ccccc3)n2)o1,,-21.5% (inactive)
COc1cccc(/C=C/C(=O)c2nc3ccccc3s2)c1OC(F)F,,-17% (inactive)
COc1cc(NC(=O)c2cc3c(N4CCSCC4)nc(C)cn3n2)cc(OC)c1,31.6 µM (active),
COc1ccc(NC(=O)c2cc3c(N(C)Cc4ccccc4)nc(C)cn3n2)cc1F,17.8 µM (active),
COC(=O)c1ccc(/C=C2\CCc3c(C)cc(C)cc3C2=O)cc1,,-17.2% (inactive)
c1ccc([C@@H]2CNC[C@H]2COCC2CC2)nc1,15.8 µM (active),
COc1cc(CNCC(O)c2ccccc2)ccc1Oc1nnnn1-c1ccccc1 (centres undefined),,22.5% (inactive)
CC(C)(C)c1ccc(C(=O)NN=C2CCCCC2)cc1,,27.1% (inactive)
COc1cc(F)ccc1-c1ccc(COc2ccc3c(cnn3CCC(=O)O)c2)cc1,,-20.4% [at 86.2 µM] (inactive)
CN(C)C[C@@H]1CN(c2ncccn2)C[C@H]1NC(=O)Cc1ccccc1Cl,22.4 µM (active),
C/C(=N/NC(=S)NCc1ccccc1)c1cccc(C(F)(F)F)c1,,-5.68% (inactive)
Cc1nn2c(c1-c1ccccc1-c1ccccc1)N(CC1CC1)CCC2,28.2 µM (active),
CCC(C)NC(=O)c1sccc1-c1ccccc1 (centres undefined),,-1.07% (inactive)
O=C(OC1CCOC1=O)c1ccccc1SC1CCOC1=O (centres undefined),,-15.3% (inactive)
CCc1ccc(NC(=O)Cn2ccn3nc4c(c3c2=O)CCCC4)cc1,20 µM (active),
O=C1Nc2cnccc2C2(CCN(C(=O)c3ccccc3F)C2)O1 (centres undefined),31.6 µM (active),
Fc1ccc(-c2ccnc3nc(C4CCC4)nn23)cc1,31.6 µM (active),
CCOC(=O)C1=C(N)Oc2c(oc(CO)cc2=O)C1c1ccccc1C(F)(F)F (centres undefined),,-9.02% (inactive)
O=C(Cc1ccc(Cl)cc1)N1CCc2c(nc3cc[nH]n3c2=O)C1,31.6 µM (active),
Cc1cc(Br)ccc1NC(=O)CN(C)Cc1ncc(-c2ccc(F)cc2)o1,,-15.3% (inactive)

SMILES,Potency,"activity change, negative = inhibition"
COCCSCC(=O)N1CCOC(C)(C)C1,,26.5% (inactive)
O=Cc1cc(Cl)ccc1O,,16.4% (inactive)
CCOC(=O)c1ccoc1CN1CCCC(O)C1 (centres undefined),,27.4% (inactive)
O=C(NCC1Cn2cccc2C(=O)N1Cc1ccccc1)c1ccc(F)cc1 (centres undefined),,0.623% (inactive)
CN1C[C@@H](NC(=O)c2ccc(C(C)(C)C)cc2)C[C@H]1c1nc(-c2ccc3ccccc3c2)no1,25.1 µM (active),
O=C(c1ccc2[nH]ccc2c1)N1CCC(N2CC(OCC3CC3)C23CCOCC3)CC1 (centres undefined),,-7.23% (inactive)
CN(CC(=O)NCc1ccc(F)cc1)C(=O)c1ccc2c(c1)nnn2C,,-1.64% (inactive)
CN(C)CCN(Cc1ccc(Cl)cc1)C(=O)c1ccncc1,,-6.95% (inactive)
CC(=O)N1CCN(c2ccc3nnc(-c4ccc(C)cn4)n3n2)CC1,,-29.3% [at 86.2 µM] (inactive)
O=C(c1ccco1)N1Cc2[nH]cnc2C[C@H]1c1nc(-c2ccncc2)no1,,-23.5% [at 86.2 µM] (inactive)
Cc1nn(-c2ccc(C(C)C)cc2)c(C)c1[C@@H]1C=C[C@@H](NC(=O)Nc2ccccc2)C1,,1.7% [at 86.2 µM] (inactive)
Cc1cccc(C(=O)N2CCN(S(=O)(=O)N3CCCCC3)CC2)c1,,32.8% (inactive)
O=C(c1ccc(F)cc1)N1CCN(c2cc(-c3ccc(F)cc3)[nH]n2)CC1,,-11.3% (inactive)
COc1ccc(NC(=O)c2cnc3ccccc3n2)c(OC)c1,,-11.9% (inactive)
Cc1cnc(C)c(N2CCN(C(=O)C3CCC(=O)N(CCc4cccc(F)c4)C3)CC2)n1 (centres undefined),,0.442% (inactive)
Cc1nn(C)c2nc(OC(C)C(=O)Nc3ccccc3F)cc(-c3ccccc3)c12 (centres undefined),,-20.6% (inactive)
NC(N)=N/N=C/c1ccc([N+](=O)[O-])cc1,,8.86% (inactive)
COc1ccc2nc(SCC(=O)Nc3ncccn3)[nH]c2c1,,10.3% (inactive)
CNC(=O)[C@@H](Cc1ccccc1)N1CCC[C@H]1C(=O)N1CCC1,28.2 µM (active),
Cc1cn2nc(C(=O)NC3CCCC3)cc2c(N2CCSCC2)n1,28.2 µM (active),
COc1ccc(CN2CC(Oc3ccc(OC)cc3)C2)cc1,,29.7% [at 149 µM] (inactive)
CC(=O)c1c(SCC(=O)Nc2ccc(F)cc2F)nc(=O)[nH]c1C,,-2.3% (inactive)

SMILES,Potency,"activity change, negative = inhibition"
COc1ccc(C(=O)N[C@@H]2C[C@H](COc3cccc(C)n3)[C@@H](O)[C@H]2O)cc1,,-15.3% [at 86.2 µM] (inactive)
CC(C)(C)c1ccc(N2C(=O)[C@@H]3C[C@@H](NC(=O)[C@@H](O)c4ccccc4)CCN3C2=O)cc1,,1.01% (inactive)
O=C(Nc1cccc(C(F)(F)F)c1)O[C@@H]1CO[C@H]2[C@@H]1OC[C@@H]2Nc1nccc(-c2ccc3c(c2)OCO3)n1,31.6 µM (active),
Cc1ccc(N2CCN(C(=O)CCc3c(C)nc4c(c3C)c(=O)n(C)c(=O)n4C)CC2)c(C)c1,,-17.7% (inactive)
COc1cccc(NC(=O)COc2cc(C)cc3oc(=O)cc(C)c23)c1,,-1.19% (inactive)
CC1(C)C/C(=N/Nc2ccc([N+](=O)[O-])cc2[N+](=O)[O-])C(C)(C)O1,,22% (inactive)
COc1ccccc1C(=O)N1CCC2(CCC(=O)N(Cc3ccccc3)CC2)CC1,,24.3% (inactive)
O=S(=O)(N[C@@H]1CCOC[C@H]1Oc1ccccn1)c1ccc(Cl)s1,,22% (inactive)
O=C(NCCc1noc(-c2ccccc2)n1)C1CC1,,24% (inactive)
COc1ccc(OC)c(NC(=O)c2cc3n(n2)CC(c2ccc(Cl)cc2)OC3)c1 (centres undefined),25.1 µM (active),
Cc1ccc(OCCOc2cccc(/C=N/NC(N)=O)c2)cc1,,10.1% (inactive)
O=C1NC2(CCN(C(=O)c3ccccc3)C2)COc2ccccc21 (centres undefined),,-9.71% [at 86.2 µM] (inactive)
COc1ccccc1N1CCN(C(=O)C2CCCN(C(=O)c3ccccc3)CCC(=O)NCC2)CC1 (centres undefined),,-0.385% (inactive)
CN1C(=O)CC(C(=O)O)C12CCN(CCc1ccccn1)CC2 (centres undefined),,25.7% (inactive)
COc1ccc2nc(C)c(C(=O)N(C)CC3COc4ccccc4O3)cc2c1 (centres undefined),,-8.89% (inactive)
Cn1cc(C#N)cc1-c1nc(COc2ccccc2)nn1CC(F)(F)F,,-14.2% (inactive)
CC(C)NC(=O)Nc1ccc(CNC(=O)C2(C#N)CCCC2)cc1,,-18.1% (inactive)
CC(C)NC(=O)Cc1cccs1,,18% (inactive)
CCc1ccc(CN(C)C(=O)c2ccc3oc(-c4cccc(F)c4)nc3c2)nc1,28.2 µM (active),
CC(C)C1=NOC2(CCN(C(=O)c3ccccc3F)C2)C1 (centres undefined),,2.96% [at 149 µM] (inactive)
Cc1nc(-c2cn(C3CCCN(C(=O)c4cccs4)C3)nn2)no1 (centres undefined),,13% (inactive)
Cc1nc2cc(NC(=O)c3cccc(S(=O)(=O)Nc4ccc(SC(F)F)cc4)c3)ccc2o1,,-21.1% (inactive)

SMILES,Potency,"activity change, negative = inhibition"
COc1ccccc1-c1cc(C(=O)N(C)C)nc2c1cnn2C,89.1 µM (active),
CC(C)Cc1nc2cccnc2n1C1CCN(S(=O)(=O)c2ccc(Cl)s2)CC1,,5.36% (inactive)
N#Cc1ccc(CCC(=O)Nc2ccc3ccccc3n2)cc1,,-9.01% (inactive)
Cc1ccc(-c2nc(C(=O)N(C)Cc3ccccc3)no2)cc1,,-21.9% (inactive)
COc1ccc(OC)c(CC(C(=O)Nc2ccc(F)cc2)c2nn[nH]n2)c1 (centres undefined),,-1.51% (inactive)
CC(C)NC(=O)C1(CCO)CCN(c2ncccn2)C1 (centres undefined),31.6 µM (active),
CC1C(=O)Nc2ccccc2N1C(=O)c1ccc(F)cc1F (centres undefined),,-16.2% (inactive)
O=C(O)CCC(=O)NC1CC2(CCN(C(=O)c3ccccc3)CC2)c2ccccc21 (centres undefined),,9.24% [at 115 µM] (inactive)
COc1ccc2c(c1)OCC(C(=O)NCc1cc3cc(OC)ccc3[nH]1)C2 (centres undefined),25.1 µM (active),
Cc1ccc(OCc2nc3ccc(F)cc3[nH]2)cc1,,15.2% (inactive)
CC1CCN(c2ccc(NC(=O)Cn3c(-c4cscn4)nc4ccccc43)cc2)CC1,,-5.67% (inactive)
Cc1ccc(C(=O)N2CCC3(CC2)NC(=O)N(Cc2ccc(F)cc2)C3=O)cc1,,1.93% (inactive)
O=C1CC(c2noc(-c3ccc(F)c(Cl)c3)n2)CN1c1ccc(F)cc1 (centres undefined),,-32.5% (inactive)
Cc1ccccc1CN1C(=O)c2ccccc2Sc2ccc(C(=O)NCCCN3CCOCC3)cc21,,-1.46% (inactive)
COc1cccc(CN2Cc3nc(-c4cc(F)cc(F)c4)ccc3OCC2=O)c1,,-26.2% [at 86.2 µM] (inactive)
CC(C)(C)Sc1ccc2nn(CC(=O)NCc3ccccc3Cl)c(=O)n2n1,,-3.69% (inactive)
N#Cc1ccc(O[C@@H]2COCC[C@H]2NC(=O)CCCn2cccn2)cc1,,-3.46% (inactive)
O=C1NCc2ccccc2CC12CCCN(Cc1ccc(F)c(Cl)c1)C2 (centres undefined),,19% [at 115 µM] (inactive)
O=C(NC1CCCN(c2cc(-c3ccccc3)[nH]n2)C1)c1cccc(Cl)c1 (centres undefined),,-14.6% (inactive)
CC(C)CC(=O)N1CCN(c2nnc3ccccn23)CC1,28.2 µM (active),
CN1CCN(Cc2ccc(Nc3ncc(-c4cccnc4)c4c3OCC4)cc2)CC1,,-29.8% [at 86.2 µM] (inactive)
